# TDP1 block – blocks human tyrosyl-DNA phosphodiesterase 1; Q9NUW8; recombinant TDP1, AlphaScreen DNA substrate cleavage; Potency, µM (highest dose often 130 µM), usual class: inhibitors; hit rate 0.28% among 350,000; AID 485290; also: nearly all actives have a fitted effect of over 40% in size
#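 Tdp1 1 nM final; 15 min RT w/ cpd; substrate 15 nM, 5 min; beads 10 ug/ml, 10 min; AlphaScreen read. Neg ctrl: no enzyme.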
# HP1b binding inh – HP1-beta chromodomain-methylated histone interaction inhibition; AlphaScreen HP1-beta / biotin-H3K9me3 peptide binding; Potency, µM (titrated, usually from 114 µM), actives largely listed as inhibitors; hit rate 0.56% among 390,000; also: nearly all actives have a fitted effect of over 70% in size
#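 HP1-beta protein (50 nM final) preincubated 30 min at room temperature with biotinylated H3(1-18)K9me3 peptide (50 nM) in PBS pH 7.4, 0.01% Tween-20, then compound added for 30 min. AlphaScreen streptavidin donor/nickel chelate acceptor beads (10 ug/mL final), 30 min dark, luminescence read.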
# CtBP-E1A blk – CtBP/E1A binding inhibition; AlphaScreen GST-E1A/His-CtBP binding, 1536-well; stronger effect = lower value; activity change, % (concentration not given with the values); hit rate 0.49% among 340,000; AID 651724; in the data active = activity change below about -65%; inconclusive = mostly about -30% to -63%
#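 AlphaScreen with 125 nM GST-E1A and 125 nM His-CtBP (5X stocks) in Tris pH 8.0, 300 mM NaCl, BSA, Tween 20, TCEP. Compounds preincubated 2 h at 37 deg C, then glutathione donor/nickel acceptor beads added for 1 h at 37 deg C in dark.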
# JMJD2A Tudor inh – JMJD2A Tudor domain (human) inhibition | O75164 | AlphaScreen JMJD2A-Tudor / H3K4me3 peptide binding | Potency, µM (doses to about 114 µM), hits mostly inhibitors | hit rate 4.4% among 390,000 | AID 504339; also: nearly all actives have a fitted effect of over 50% in size
# Six1-Eya2 blk – Six1/Eya2 interaction inhibition. Q15475+O00167. AlphaScreen GST-Six1/His-Eya2 binding, biochemical; stronger effect = lower value. activity change, % (concentration not given with the values). hit rate 0.56% among 360,000. AID 651725; in the data active = activity change below about -65%; inconclusive = mostly about -30% to -63%
# Target sequence (O00167 whole entry, looked up): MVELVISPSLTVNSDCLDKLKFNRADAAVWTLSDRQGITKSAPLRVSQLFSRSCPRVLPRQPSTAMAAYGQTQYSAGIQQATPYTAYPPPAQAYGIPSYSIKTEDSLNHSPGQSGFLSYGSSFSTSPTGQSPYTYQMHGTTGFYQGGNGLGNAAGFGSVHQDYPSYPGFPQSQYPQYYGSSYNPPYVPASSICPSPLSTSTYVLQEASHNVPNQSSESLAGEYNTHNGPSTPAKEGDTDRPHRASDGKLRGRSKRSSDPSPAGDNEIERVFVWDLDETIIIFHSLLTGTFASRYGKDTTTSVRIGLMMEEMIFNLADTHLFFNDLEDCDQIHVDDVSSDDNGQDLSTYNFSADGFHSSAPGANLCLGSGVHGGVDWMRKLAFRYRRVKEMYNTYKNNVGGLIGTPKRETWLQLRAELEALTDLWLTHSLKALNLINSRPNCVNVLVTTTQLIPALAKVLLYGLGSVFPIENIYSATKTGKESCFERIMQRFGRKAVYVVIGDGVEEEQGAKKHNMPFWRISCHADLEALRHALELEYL
# Target sequence (Q15475 whole entry, looked up): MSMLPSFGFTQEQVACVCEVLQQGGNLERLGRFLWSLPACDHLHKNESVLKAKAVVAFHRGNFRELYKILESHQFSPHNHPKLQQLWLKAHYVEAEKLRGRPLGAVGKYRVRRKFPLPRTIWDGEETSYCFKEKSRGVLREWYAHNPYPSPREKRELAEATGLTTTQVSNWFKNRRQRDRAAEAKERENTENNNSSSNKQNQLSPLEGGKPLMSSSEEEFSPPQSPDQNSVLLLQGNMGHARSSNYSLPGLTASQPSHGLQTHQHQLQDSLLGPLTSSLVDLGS
#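 AlphaScreen with GST-Six1 and His-Eya2 (5X mix: 250 nM and 500 nM), glutathione donor and nickel acceptor beads; buffer 50 mM Tris pH 8.0, 300 mM NaCl, 1 mM TCEP; 1 h at 37 C in the dark.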
# BAZ2B block – inhibitors of human BAZ2B bromodomain | Potency, µM (series often up to 114 µM), usual class: inhibitors | Q9UIF8 | AlphaScreen BAZ2B-H3K14Ac peptide displacement | hit rate 4.4% among 360,000; also: nearly all actives have a fitted effect of over 60% in size
#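 AlphaScreen displacement of biotin-H3(5-23)K14Ac peptide (50 nM final) from BAZ2B (50 nM final) in PBS pH 7.4, 0.01% Tween-20; complex preformed 30 min RT, then compounds (top 110 uM) 30 min RT, beads 20 min dark.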
# Numbers stand for hits; - = inactive; ? = inconclusive; . = no result shown; [ ] = remark or other dose. Rows were chosen to be rich in hits. Some 5.3% of all compounds tested hit in one or more screens of this group. Unless noted, calls follow the shape of the dose curve; as a rule, active = well fitted inhibition curve with a large enough effect; inconclusive = small, poorly fitted or top-dose-only effect; inactive = no such curve, though single readings can be large or run the other way.
SMILES,TDP1 block,HP1b binding inh,CtBP-E1A blk,JMJD2A Tudor inh,Six1-Eya2 blk,BAZ2B block
O=C(O)c1cc(-c2ccc(-c3c(-c4ccc5c(c4)OCO5)noc3-c3ccsc3)cc2)nc2ccccc12,.,-,-,89µM,-,?
COc1cccc(N=c2oc3cc(O)ccc3cc2C(=O)NCC2CCCO2)c1 (stereo not drawn),-,-,-,-,-,35.5µM
COc1ccccc1CNC(=O)c1ccc(N2CCOCC2)c([N+](=O)[O-])c1,-,-,-,?,-,79µM
COc1ccc(C(=O)N2CCN(C(=O)c3cc(OC)c(OC)c(OC)c3)CC2)cc1,-,-,-,-,-,-
Oc1ccc(C2=Nn3c(nnc3-c3ccco3)SC2)cc1O,-,?,-94,45µM,-89,?
CC/C(=C\C(=O)c1cccnc1)Nc1ccc(C)c(C)c1,-,?,-,50.1µM,-,-
Cc1ccc2nc(-c3ccccn3)c(Nc3ccc(F)cc3)n2c1,-,-,.,?,.,5.6µM
O=C(Cc1ccccc1F)Nc1cc(S(=O)(=O)N2CCCC2)ccc1Cl,-,-,-,-,-,-
COc1ccc(C(=O)Nc2ccc3oc(-c4cc(Cl)ccc4Cl)nc3c2)cc1Br,-[12.3 µM],-,.,?,.,-
Cc1cccc(-c2cc3nc4c(c(NCc5ccco5)n3n2)CCCC4)c1,-,-,-,79.4µM,-,-
NC(COCc1ccccc1)c1csc(Nc2ccc(C(F)(F)F)cn2)n1 (stereo not drawn),.,.,-,.,-,.
Cc1cccc(C(=O)N[C@H](C(=O)OCc2cc(=O)n3c(n2)sc2ccccc23)C(C)C)c1,.,-,-,?,-,39.8µM
COc1cccc(NC(=O)CSc2nnc(-c3cccs3)n2C)c1,-,-,-,-,-,-
CC1=NN(c2ccccc2)C(=O)/C1=C/c1ccc[nH]1,-,16µM,-,16µM,-,11µM
COC(=O)c1ccc(OCCCCN2CC(C)OC(C)C2)cc1 (stereo not drawn),-,?,-,11.2µM,-,79.4µM
CCC(=O)c1ccc(OCC(=O)N2CCCC2)c(OC)c1,.,-,-,-,-,50µM
O=[N+]([O-])c1ccc(-[n+]2nc(-c3ccccc3)nn2-c2ccccc2)cc1,-,-,-91.6,-,-81.7,-
CCN(CC)c1ccc(NC(=O)CSc2ccsc2[N+](=O)[O-])c(C)c1,-,?,-,22µM,-,32µM
CCC1CCCCN1CC(C)(C)NS(=O)(=O)c1ccccc1 (stereo not drawn),-,?,-,4.5µM,-,?
Cc1ccc(NC(=O)Cn2c(=O)c3ccccc3n3nncc23)cc1,-,-,.,-,.,-
COc1ccc2nc(-c3ccco3)c(-c3ccco3)nc2c1,.,-,-,?,-,50.1µM
O=C(O)c1cc2cc(Cl)cc(Cl)c2oc1=O,-,-,-74,-[11.4 µM],?,?
CCCn1cc(S(=O)(=O)c2cc(C)ccc2C)c(=O)c2cc(F)c(N3CCCCCC3)cc21,-,-,.,-,.,-
CCN(CC)CCNC(=O)CCCCn1c(=S)[nH]c2c([nH]c3ccc(OC)cc32)c1=O,-,?,-,4µM,-,?
CCN(CC)S(=O)(=O)c1ccc(NC(=O)NCc2noc3ccc(C)cc23)cc1,-,-,.,-,.,-
SMILES,TDP1 block,HP1b binding inh,CtBP-E1A blk,JMJD2A Tudor inh,Six1-Eya2 blk,BAZ2B block
CCc1ccc(NC(=O)CSc2nc(NS(=O)(=O)c3ccccc3)cc(=O)[nH]2)cc1,.,-,-,-,-,50µM
COc1ccc(C)cc1COC(=O)c1[nH]c(C)c(C(C)=O)c1C,-,-,-,-,-,-
O=C1C(Nc2ccccc2)=C(N2CCCCC2)C(=O)c2ccccc21,-,?,-,39.8µM,-,25.1µM
Cc1cc(=O)n(Cc2ccc(Cl)cc2)c2c1c(C)nn2-c1ccccc1,-,-,.,-,.,-
Cc1ccc(NC(=O)C[n+]2cc(-c3ccc(C)cc3)n3c2CCC3)cc1,-,-,-,8.9µM,-,-
O=[N+]([O-])c1cccc(S(=O)(=O)N2CCN(S(=O)(=O)c3ccc4c(c3)OCCO4)CC2)c1,.,.,.,-,.,.
CCOC(=O)c1cc(NC(=O)c2ccc(OC)cc2)c(=O)n2c1oc1ccc(Cl)cc12,-,-,.,-,.,-
CCOc1ccccc1N1CC(C(=O)N2CCc3ccccc32)CC1=O (stereo not drawn),-,-,-,-,-,-

# Screening results from PubChem BioAssay.
